The values that follow come from PubChem BioAssay AID1259343 (VanderVen Lab, College of Veterinary Medicine, Cornell …, 2017).

About 2,900 (47%) of roughly 6,200 compounds were called active. The set was probably picked from earlier hits. The list shows a part of the results. A number with no mark means an inactive call. No stated cut-off is given here; in the data, active means inhibition above about 50%; inactive means the rest.

This assay in a line: Mycobacterium tuberculosis growth inhibition, primary screen (AID 1259343). Particulars: inhibition: at 10 µM, stronger effect = higher value; outcome: 10 uM.
As for `COc1ccc(OCCSc2nnnn2-c2ccc(OC)cc2)cc1`, the inhibition was -17.4%.

For `COCc1cccc(C(=O)Nc2nc(C3CC3)cs2)c1`, the inhibition is 5.98%.

As for `COc1cccc(OC)c1OCCCOc1ccc(C)cc1Cl`, the inhibition is 47.8%.

As to `c1csc(COc2ccc3c(C4CC4)noc3n2)c1`, the inhibition is 82.4% (active).

Consider `Cc1cc(=O)[nH]c(-n2nc(-c3cccs3)cc2NC(=O)COc2ccccc2F)n1`, for which the inhibition is -30.7%.

For the compound `c1ccc(CCC2CCN(Cc3nc(COc4ccccc4)no3)CC2)cc1`, the inhibition result was “inactive”.

In the case of `Cn1nnc2c(Nc3ccc(OC(F)F)cc3)ncnc21`, the inhibition was 72% (active).

As for `CC(C)c1cccc(OCCOc2cccc3cccnc23)c1`, the inhibition was 58.4% (active).

Consider `O=C(/C=C/c1ccc(O)c(O)c1)OCCc1ccccc1`, for which the inhibition was 102% (active).

In the case of `Cc1cc(=O)[nH]c(-n2nc(C)cc2N)n1`, the inhibition was 101% (active).

`CC(C)C1(CNC(=O)c2ccc(Br)s2)CC1`: the inhibition is 95.1% (active).

For `CC(O)CNCCCCOc1ccc(OCc2ccccc2)cc1` (configuration not stated), the inhibition is 96.8% (active).

In the case of `O=C(Cc1cc(-c2ccc3c(c2)OCO3)on1)NCc1cccs1`, the inhibition is 90.9% (active).

Consider `CC1OC(=O)[C@@H](C(C)C)NC(=O)C(C(C)C)OC(=O)[C@H](C(C)C)NC(=O)C(C)OC(=O)[C@@H](C(C)C)NC(=O)C(C(C)C)OC(=O)[C@H](C(C)C)NC(=O)C(C)OC(=O)[C@@H](C(C)C)NC(=O)C(C(C)C)OC(=O)[C@H](C(C)C)NC1=O` (some centres not stated), for which the inhibition was 101% (active).

For the compound `CCN1C(=Cc2cc(C)[n+](C3CCCCC3)c(C)c2)Sc2ccccc21`, the inhibition is -19.4%.

In the case of `CC1CC(C)(C)CC2(C1)NC(=O)N(c1ccccc1)N2` (configuration not stated), the inhibition was 86.8% (active).

On to `O=C(NC12CC3CC(CC(C3)C1)C2)c1cccs1`, for which the inhibition is 98.1% (active).

`O=C(CCCc1ccc(Cl)cc1)N1CCCC(CO)(Cc2ccc(F)cc2F)C1` (configuration not stated): the inhibition was 18.9%.

As for `Cc1ccc(C2CC2C(=O)NC(C)c2nc(C3CCCC3)no2)s1` (configuration not stated), the inhibition was 29.8%.

Regarding `O=C(COC(=O)c1ccco1)Nc1ccc2ccccc2c1`, the inhibition is 39.6%.

Take `O=C(C=Cc1cccs1)NC12CC3CC(CC(C3)C1)C2`: the inhibition entry is “inactive”.

On to `COC(=O)C1=C(OC)C(=O)OC12C=CC(=O)C=C2`, for which the inhibition is -11.4%.

For `Clc1ccc(CCCc2nc3ccc(Cl)cc3[nH]2)c(Cl)c1`, the inhibition was 99.6% (active).

For the compound `COc1cc(/C=C/C(=O)Nc2cc(C)nn2-c2nc(C)c(C)c(=O)[nH]2)cc(OC)c1OC`, the inhibition was 99.5% (active).

Regarding `Cc1nonc1OCCCNc1ccc([N+](=O)[O-])cc1`, the inhibition was 37.2%.

Consider `NC(=O)c1ccc(Cn2nc(-c3cccs3)oc2=O)cc1`, for which the inhibition is 14.6%.

Turning to `Clc1ccc(C2=CC(c3ccc4c(c3)OCO4)n3nc(-c4ccccc4)nc3N2)cc1` (configuration not stated), the inhibition is -34.2%.

The term inhibition denotes the relative decrease from the control value, in per cent.
